Laboratory results from PubChem BioAssay AID504466 (National Center for Advancing Translational Sciences (NCATS), 2011).
In all, about 330,000 compounds went through this assay and about 4,200 (1.3%) were called active. Where a call stands in place of a potency, no number is given. Inconclusive results (about 6%) are left out. The call rests on the fitted dose curve; in most records, active means well fitted activation curve with a large enough effect; inconclusive means small, poorly fitted or top-dose-only effect; inactive means no such curve, though single readings can be large or run the other way. The full list was thinned out, with actives kept by preference.

assay: qHTS screen for small molecules that induce genotoxicity in human embryonic kidney (HEK293T) cells expressing luciferase-tagged ELG1; conditions: HEK293T ELG1-luciferase reporter, luminescence, 16 h; series mostly up to 46 µM; further: nearly all actives have a fitted effect of over 60% in size
From the text: NIH Molecular Libraries Probe Production Network [MLPCN] NIH Chemical Genomics Center [NCGC] MLPCN Grant: 1 R03 MH092164-01 Assay Provider: Kyungjae Myung, NHGRI, NIH Keywords: MLPCN, qHTS, NCGC, genotoxicity, cancer Assay Overview: Cancer cells divide rapidly compared to normal cells in the body. During cell division, cancer cells need to duplicate their genome by DNA replication. The failure of genome duplication leads to cancer cells' death. Therefore, inhibitors of DNA replication could specifically kill cancer cells. Based on this concept, many chemotherapeutic agents were developed and have been used to treat cancer patients. However, there are a limited number of agents available in the clinical setting, and some of those that do exist have low efficacy and severe side effects. Therefore, if we can find the compounds that effectively block DNA replication either by directly damaging DNA or by inhibiting other cellular mechanisms, the options for cancer treatment will be broadened. With this in mind, we developed a quantitative high-throughput ELG1-luciferase reporter gene assay. Since the level of human ELG1 protein is enhanced in response to genetic stresses, increases in luciferase activity can be used to identify compounds that cause genetic stress.
Assay Protocol Summary: For genotoxicity screening, 2,000 cells in 5 uL/well were dispensed into white, solid-bottom 1536-well plates using a solenoid-based dispenser. Following transfer of 23 nL compound or DMSO vehicle by a pin tool, the plates were incubated 16 hr at 37 °C and 5% CO2. 5 ul ONE-Glo (Promega) was then added to each plate and following a 30 min incubation at room temperature, luciferase activity was quantified on a ViewLux CCD-based plate reader.
Potency means the concentration at half of the fitted maximal effect.

Compound	Potency	activity change, positive = activation
O=C(COc1ccc(Br)cc1F)NCC1(N2CCCCC2)CCCCC1	inactive	
COc1ccc(CC(=O)N[C@@H]2c3cc(OC)c(OC)cc3C[C@H]2OCc2ccccc2)cc1	inactive	
N#CCCN(C(=O)COC(=O)c1ccc2c(c1)OCCO2)c1ccccc1	inactive	
CCCOC(=O)Nc1ccccc1C(N)=O	inactive	
COc1ccc(Cl)cc1NC(=O)COC(=O)c1ccc(Br)o1	inactive	
COc1cc(NC(=O)COC(=O)c2cc(S(=O)(=O)N3CCOCC3)ccc2F)cc(OC)c1	inactive	
CC(=O)c1c(C)[nH]c(C(=O)COC(=O)c2cccs2)c1C	inactive	
O=C(COc1ccccc1F)NNC(=O)c1cc(Br)ccc1Cl	inactive	
CCC(CO)Oc1cc(NC(=O)c2ccc(Cl)cc2)c2ncn(C(C)C)c2c1 (stereo not drawn)	inactive	
CCn1c(SCC(=O)Nc2ccc3c(c2)OCCO3)nnc1-c1ccncc1	inactive	
COc1ccc2nc(NC(=O)NC3CCCCC3)sc2c1	inactive	
Nc1ccc(S(=O)(=O)Nc2nccc(/C=C/c3ccc(Br)s3)n2)cc1	inactive	
CC(C)C(=O)Nc1cccc(C(=O)Nc2ccc3c(c2)OCO3)c1	6.51 µM (active)	
O=C(NCc1ccc2c(c1)OCO2)c1cc([N+](=O)[O-])ccc1N1CCOCC1	inactive	
CC(=O)c1c(OCC(=O)N(C)C2CCCCC2)ccc2c(C)cc(=O)oc12	inactive	
CC[C@]1(C(=O)OC)[C@H]2C(=O)N(Cc3ccccc3)C(=O)[C@H]2[C@H]2CN=C(SCc3ccccc3)N21	inactive	
Clc1cccc(N=C2NN=C(c3ccc4c(c3)OCCO4)CS2)c1	2.31 µM (active)	
O=C(COC(=O)c1ccccc1C(=O)c1ccccc1)c1ccco1	inactive	
COC(=O)c1cc(OC)c(OC)cc1NC(=O)CSc1ccc(C)cc1	inactive	
COc1cc(SC)ccc1C(=O)NNC(=O)C1COc2ccccc2O1 (stereo not drawn)	inactive	
COc1ccccc1-c1cc(C(=O)N2CCCCC2)no1	3.66 µM (active)	
C=CCC[C@@H](Cc1ccc(F)cc1)C(=O)OC[C@H](Cc1c[nH]c2ccccc12)NC(=O)[C@@H](CC=C)CC(=O)N(CCO)Cc1ccccc1	inactive	
COc1ccc(C(CC(=O)c2ccccc2)S(=O)(=O)c2ccccc2)cc1 (stereo not drawn)	18.4 µM (active)	
O=C(CSc1nc2ccccc2c(=O)n1-c1ccccc1F)N1CCOCC1	inactive	
N/C(=N\OC(=O)Cc1ccc([N+](=O)[O-])cc1)c1ccccn1	inactive	

Compound	Potency	activity change, positive = activation
CCn1c(SCc2ccccc2)nc2c(c1=O)SCC2	inactive	
CCn1nc(C(=O)NNS(=O)(=O)c2cc(/C=C/C(=O)O)cc(OC)c2OC)c2ccccc2c1=O	inactive	
CCC1(CC)NC(=O)N(Cc2nc3ccccc3s2)C1=O	inactive	
O=C(O)c1ccccc1-c1ccccc1C(=O)Nc1cccc2ccccc12	inactive	
COc1ccc(-c2noc(CCCC(=O)NC3CCCC3)n2)cc1OC	inactive	
CC1O[C@H](OC2C(COC3OC(CO)C(O)[C@H](O)C3O)OC(OC3CC[C@]4(C)C(CC[C@@]5(C)[C@@H]4C=C[C@]46OC[C@@]7(CCC(C)(C)C[C@H]74)C(O)C[C@@]56C)C3(C)C)C(O)C2O)C(O)C(O)C1O (stereo partly drawn)	inactive	
COc1ccc(Br)cc1C(=O)NC(=S)Nc1cc(-c2nc3ccccc3[nH]2)ccc1C	inactive	
CC[C@]1(C(=O)OC)[C@H]2C(=O)N(C)C(=O)[C@H]2[C@H]2CN(C)C(=NCc3ccccc3)N21	inactive	
O=C1CSc2ccc(C(=O)NCc3ccccn3)cc2N1	inactive	
COc1ccc(NC(=O)CS(=O)(=O)c2ccccc2)cc1	inactive	
CN(C)C(=O)CCc1ccc2c3c([nH]c2c1)[C@]1(CCc2ccccc2)[C@@H](C(=O)N2CCCCC2)C[C@H](CC(=O)NCCC2=CCCCC2)C(=O)N1CC3	inactive	
C[C@H](CO)N1C[C@H](C)[C@H](CN(C)CC2CC2)Oc2ccc(NC(=O)CCN3CCOCC3)cc2C1=O	inactive	
O=C(COC(=O)c1ccccc1)Nc1ccccc1Sc1ccccc1	inactive	
COC(=O)c1ccc(/C=C/c2c(-c3ccc(OC)cc3)sc3ccccc23)cc1	inactive	
C#CCOCCOCCOCCNc1nc(N2CCN(C(=O)[C@H](CCCN=C(N)N)n3cc(C(N)[C@@H](C)CC)nn3)CC2)nc(N2CCN(C(=O)[C@H](CO)n3cc([C@@H](N)C(C)C)nn3)CC2)n1 (stereo partly drawn)	inactive	
CSCCC1NC(=O)N(CC(=O)Nc2cccc(S(=O)(=O)N3CCCCCC3)c2)C1=O (stereo not drawn)	inactive	
NCCN1CCN2C(=O)CN(C(=O)c3ccccc3)CC12 (stereo not drawn)	inactive	
Cc1ccc(Nc2nc(N3CCOCC3)nc(N3CCOCC3)n2)cc1Cl		0.349% [at 9.26 µM] (inactive)
Cc1ccc(C(=O)NNC(=O)c2ccncc2)cc1S(=O)(=O)N1CCCCC1	inactive	
O=C1CCC/C=C/C[C@@H](CC(=O)N(CCO)Cc2ccccc2)C(=O)NC[C@H](c2ccccc2)O1	inactive	
COC(=O)CCC(=O)N1CCCC(CO)(Cc2ccccc2)C1 (stereo not drawn)	20.6 µM (active)	
COc1ccc(-c2nc(-c3ccccc3)no2)c(OC)c1	0.058 µM (active)	
CCc1c(C)sc(NC(=O)c2cccs2)c1C(N)=O	18.4 µM (active)	
COc1ccc(C(=O)COC(=O)CN2C(=O)C3CC=CCC3C2=O)c(OC)c1 (stereo not drawn)	inactive	
O=C(CSc1ncnc2sccc12)NC1CCS(=O)(=O)C1 (stereo not drawn)	inactive	

Compound	Potency	activity change, positive = activation
Cc1ccc(-c2csc(NC3OC(=O)c4ccccc43)n2)cc1 (stereo not drawn)	inactive	
Cc1cccc(OCC(=O)OCC(=O)Nc2ccc(Cl)cn2)c1	inactive	
CS(=O)(=O)N1CCC(C(=O)N2CCN(c3ccccc3)CC2)CC1	inactive	
COc1ccc(-n2ncc3c(N4CCCc5ccccc54)ncnc32)cc1	1.16 µM (active)	
CC(=O)Nc1ccc(-c2nc3ccccc3o2)cc1	3.26 µM (active)	
COc1ccc(/C=N/OCC(=O)N(Cc2ccccc2)c2ccccc2C(=O)O)cc1	inactive	
O=C(Nc1cccc(NC(=O)c2ccco2)c1)c1cnccn1	inactive	
CCN(c1ccccc1)S(=O)(=O)c1ccc(C(=O)Nc2ccccc2OC)cc1	inactive	
CCCCOC(=O)Nc1nnc(CC(=O)NCc2ccccc2)s1	inactive	
Cc1cc(N=Nc2ccc3ccccc3c2)ccc1O	7.3 µM (active)	
Cc1ccc(C(=O)c2c(NC(=O)c3ccccc3)sc(C)c2C)cc1	inactive	
Cc1noc(C)c1C(=O)Nc1ccccn1	inactive	
CC(=O)C1(C)N(O)C(C)(C)C(c2cccs2)=[N+]1[O-] (stereo not drawn)	0.082 µM (active)	
Cc1ccc(-c2noc(-c3ccccc3C(=O)NCC3CCCO3)n2)cc1 (stereo not drawn)	inactive	
CCCN(C(=O)CSc1nnc(N)s1)c1c(N)n(Cc2ccccc2)c(=O)[nH]c1=O	inactive	
COc1ccc(CCNC(=O)COC(=O)c2ncc(Cl)c(Cl)c2Cl)cc1OC	inactive	
O=C(Nc1cccc(S(=O)(=O)N2CCCCC2)c1)c1ccc2c(c1)OCO2	inactive	
CCOC(=O)C1CCN(C(=O)CN2C(=O)NC(C)(c3ccc4cc(OC)ccc4c3)C2=O)CC1 (stereo not drawn)	inactive	
CC(C)(C)OC(=O)C[C@@H]1C/C=C\C[C@@H](CC(=O)N[C@H](CO)Cc2ccccc2)C(=O)NCCOC1=O	inactive	
O=C(c1ccc(F)cc1)n1c(=S)nc2ccccn21	0.651 µM (active)	
CCN(CC)Cc1cc(C(C)=O)ccc1O	inactive	
O=C(COC(=O)c1cc[n+]([O-])cc1)Nc1ccc(Cl)c(C(F)(F)F)c1	inactive	
Cc1noc(NS(=O)(=O)c2ccc(N/C=C/C(=O)c3ccccc3)cc2)c1C	inactive	
O=C(COC(=O)c1cccnc1Cl)NC12CC3CC(CC(C3)C1)C2	inactive	
COc1cc(C(=O)OCc2ccc([N+](=O)[O-])cc2)cc(OC)c1OC	inactive	

Compound	Potency	activity change, positive = activation
COc1cc(/C=C2\Oc3ccc(C#Cc4ccc(O)cc4)cc3C2=O)cc(OC)c1	inactive	
CCc1c(C)nc2cc(-c3cccs3)[nH]n2c1=O	20.6 µM (active)	
O=C(Nc1ccccc1)c1ccc2c(c1)OCCCO2	0.517 µM (active)	
COc1cc(OC)c(C(=O)NNC(=O)c2ccccc2-n2cccc2)cc1OC	inactive	
COc1cccc(/C=C2\C=C(c3ccc(C)cc3)OC2=O)c1OC(C)=O	inactive	
COc1cc(OC)cc(C(=O)NCC(=O)OCC(=O)NC(C)CCc2ccccc2)c1 (stereo not drawn)	inactive	
COc1ccc(-c2csc(-c3cccs3)n2)cc1OC	16.4 µM (active)	
Cc1cc(C(C)(C)C)n2nc(C)c(-c3ccccc3)c2n1	inactive	
CN1CN(C)c2ccc([N+](=O)[O-])c3cccc1c23	inactive	
COc1ccc(S(=O)(=O)N(C)C[C@H]2Oc3ccc(NS(=O)(=O)c4cccs4)cc3CC(=O)N([C@H](C)CO)C[C@H]2C)cc1	inactive	
O=c1oc2ccccc2cc1-c1cn(-c2ccccc2)c(=S)[nH]1	0.0461 µM (active)	
C=CC[C@H](CC(=O)NCCO)C(=O)N[C@@H](COC(=O)[C@@H](CC=C)Cc1ccc(F)cc1)Cc1c[nH]c2ccccc12	inactive	
C=CC[C@@H](Cc1ccc(F)cc1)C(=O)OC[C@H]1CCCN1C(=O)[C@H](CC=C)CC(=O)N(CCO)Cc1ccccc1	inactive	
COc1ccccc1OCC(=O)O/N=C(\N)c1ccccn1	9.2 µM (active)	
O=C(CSc1nc2ccccc2c(=O)n1Cc1ccc(F)cc1)NCC1CCCO1 (stereo not drawn)	inactive	
COc1ccc(-c2sc3ccccc3c2-c2ccc(OCCN3CCOCC3)cc2)cc1	inactive	
Cc1cc(C)c2nc(NC(=O)C3CCCO3)sc2c1 (stereo not drawn)	3.55 µM (active)	
Cc1cc(O)cc(O)c1C(=O)Cc1cnn(-c2ccccc2)c1	inactive	
O=C(c1cnccn1)N1CCN(S(=O)(=O)c2cccc(Cl)c2)CC1	inactive	
CC(NC(=O)COC(=O)Cn1cc(C(F)(F)F)ccc1=O)c1ccccc1 (stereo not drawn)	inactive	
COc1ccc(-n2ncc3c(SCC(=O)NNC(C)=O)ncnc32)cc1	inactive	
COC(=O)c1ccc(CNC(=O)c2ccc3oc(C(C)C)nc3c2)cc1	20.6 µM (active)	
COc1cc(C=NNC(=O)c2cccnc2)ccc1OC(=O)c1ccccc1F	inactive	
